Hits are enriched below; roughly 2.9% of the tested compounds scored in any of these assays.
ADAM17 inh: ADAM17 inhibitors, primary screen, biochemical, QFRET | recombinant ADAM17, EDANS/DABCYL FRET peptide cleavage | inhibition, % at 6.95 µM | 370,000 compounds, 0.83% hits | AID 720648, 2013;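 active = inhibition above the mean of compounds lying between control limits plus 3 SD, set per campaign, cut at about 8.5% in these data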;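 also: 0% = DMSO-only wells as the low control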
Target sequence (P78536 215-824 limits assumed): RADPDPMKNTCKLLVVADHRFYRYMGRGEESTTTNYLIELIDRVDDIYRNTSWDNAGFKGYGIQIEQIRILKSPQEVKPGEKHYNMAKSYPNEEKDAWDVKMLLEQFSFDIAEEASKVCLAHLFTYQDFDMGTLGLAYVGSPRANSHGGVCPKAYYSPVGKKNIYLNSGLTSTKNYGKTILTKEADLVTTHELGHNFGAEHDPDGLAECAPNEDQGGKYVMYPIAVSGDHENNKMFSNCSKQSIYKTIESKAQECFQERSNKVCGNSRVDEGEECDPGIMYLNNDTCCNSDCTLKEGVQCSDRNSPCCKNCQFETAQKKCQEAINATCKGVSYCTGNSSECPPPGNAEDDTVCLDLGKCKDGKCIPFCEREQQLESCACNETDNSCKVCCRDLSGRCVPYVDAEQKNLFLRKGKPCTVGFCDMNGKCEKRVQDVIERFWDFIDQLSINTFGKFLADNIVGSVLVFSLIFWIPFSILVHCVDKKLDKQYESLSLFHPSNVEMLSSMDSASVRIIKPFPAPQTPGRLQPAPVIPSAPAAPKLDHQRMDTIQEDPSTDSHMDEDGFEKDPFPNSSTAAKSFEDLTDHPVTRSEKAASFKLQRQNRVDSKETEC
PLCb3 inh: human PLC-beta3 inhibitors, primary screen, biochemical, fluorescence; 1-phosphatidylinositol 4,5-bisphosphate phosphodiesterase beta-3 (Homo sapiens), Q01970; Purified PLC-beta3, fluorogenic substrate; inhibition, % at 12.2 µM; 370,000 compounds, 0.18% hits; in the data active = inhibition above about 11%;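 also: 0% = median of compound wells on plate and 100% = full blocker control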
PLCg1 inh: PLC-gamma1 enzyme inhibitors, primary screen, biochemical, fluorescence, purified enzyme. 1-phosphatidylinositol 4,5-bisphosphate phosphodiesterase gamma-1 (Homo sapiens), P19174. fluorogenic substrate. inhibition, % at 12.2 µM. 370,000 compounds, 0.84% hits. AID 720700, 2013; in the data active = inhibition above about 9.5%
ADAM10 inh: human ADAM10 inhibitors, primary screen, biochemical, QFRET, HTS. Disintegrin and metalloproteinase domain-containing protein 10 (Homo sapiens), O14672. recombinant ADAM10, EDANS/DABCYL FRET peptide cleavage, 3 h. inhibition, % at 7 µM. 370,000 compounds, 0.62% hits. AID 720582, 2013;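 active = inhibition above a per-campaign cutoff equal to the mean of compounds falling between control-based bounds plus 3 SD, cut at about 20% in these data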;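 also: 0% = DMSO wells while the 100% control is not disclosed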
KLK7 zymogen act: proKLK7 zymogen activators, primary screen, biochemical, fluorescence intensity | purified proKLK7, EDANS-DABCYL substrate fluorescence; 100% is mature enzyme control, 0% vehicle | activation, % at 7 µM | 370,000 compounds, 0.9% hits | AID 652039, 2013;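 active = activation above the mean of all tested compounds plus 3 SD, computed per campaign excluding outliers beyond control limits, cut at about 13% in these data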
proKLK7 act conf: proKLK7 zymogen activators, confirmation, biochemical, fluorescence intensity, triplicate. activation, % at 7 µM. 3,200 compounds, 68% hits. purified proKLK7, EDANS-DABCYL substrate fluorescence; scaled: vehicle 0, mature enzyme 100. shares compounds with KLK7 zymogen act;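 active = activation, as change over the incubation, above the mean of all tested compounds plus 3 SD, cut at about 13% in these data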
EDANS interfere: EDANS-DABCYL substrate optical interference, artefact control for kallikrein-7 zymogen activator project, biochemical, fluorescence intensity, high throughput; shares compounds with KLK7 zymogen act; no enzyme, 4 h; solvent 0%, active enzyme control 100%; activation, % at 7 µM; 3,200 compounds, 80% hits;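 active = activation above the all-compound mean plus 3 SD, ignoring values outside control-based bounds, cut at about 4.8% in these data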;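 also: value is the 4 h activation minus the activation read at time zero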
K7 EDANS ctr: optically interferes with EDANS-DABCYL fluorescence, kallikrein-7 activator counter-screen; shares compounds with KLK7 zymogen act; EDANS-DABCYL peptide fluorescence interference, no enzyme; EC50, µM; 250 compounds, 20% hits; AID 720493;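 active = compounds that raise the fluorescence signal in this interference counterscreen, with EC50 at or below 10 µM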;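 also: intact quenched peptide substrate alone read at 355 nm excitation and 520 nm emission; signal is fluorescence gain from T0 to T4 after four hours at room temperature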
* marks the source's active call; other numbers are inactive results; i = inactive; nt = not tested or not shown.

SMILES	ADAM17 inh	PLCb3 inh	PLCg1 inh	ADAM10 inh	KLK7 zymogen act	proKLK7 act conf	EDANS interfere	others
Cc1ccc(NC(=O)CN2C(=O)S/C(=C\c3cc(C)n(C)c3C)C2=O)cc1	-1	-23	-21	-2	20*	7	0
O=[N+]([O-])c1c(Nc2ccccc2O)cc(N2CCOCC2)c2nonc12	-2	1	3	6	0	nt	nt
COC(=O)[C@@]12CCCCC3=C1N(CCC3)C(=O)[C@H]2CC(=O)NCCCCc1ccccc1	-1	0	-2	0	0	nt	nt
CCOC(=O)c1cc2c(=O)n3cccc(C)c3nc2n(CCOC)c1=NC(C)=O	i	-218	-152	i	15*	10	9.4*
CCOC(=O)N1CCC(N2CCCC(C(=O)c3cc(C)c(OC)c(C)c3)C2)CC1 (stereo not given)	1	9	1	4	0	nt	nt
Cc1cc(-c2nc3ccccc3s2)ccc1N	i	i	i	i	41*	-14	-15
Cc1cc(=O)oc2cc(OCC(=O)NCc3ccccn3)ccc12	-23	-6	-9	-70	0	nt	nt
Cc1cc(=O)oc2cc(O)cc(OCc3ccccc3)c12	i	i	i	i	35*	66*	78*
O=C(Cn1cnnn1)NCc1ccccc1	0	-2	3	0	0	nt	nt
O=C(O)c1cc(-c2cccc(Cl)c2)nc2nc(N3CCCCC3)sc12	i	-382	-321	i	26*	31*	31*
NC(=O)Cn1cc(/C=N/NC(=O)c2ccc(Cn3cc(Cl)cn3)o2)c(-c2ccccc2)n1	-16	-12	-5	-42	20*	2	1
COc1ccc(N=c2oc3cc(O)ccc3cc2C(=O)NCC2CCCO2)c(OC)c1 (stereo not given)	i	i	i	i	20*	13*	17*
Cc1ccc(C(=O)/C=C/Nc2ccc(S(=O)(=O)Nc3cc(C)nc(C)n3)cc2)cc1	-6	-105	-67	-41	30*	148*	119*
Cc1nn2c(c1-c1ccccc1)NC1=C(C(=O)CCC1)C2c1ccccc1 (stereo not given)	-495	i	i	i	30*	63*	74*
CCOC1=C2[C@@H](CN(S(=O)(=O)c3ccc(C)cc3)[C@H]2c2ccc(Cl)cc2)[C@H]2C(=O)N(c3ccccc3)C(=O)[C@H]2C1	-4	0	-2	-4	0	nt	nt
O=[N+]([O-])c1ccc2nc(CNc3nc(N4CCOCC4)nc4c3ncn4-c3ccsc3)[nH]c2c1	-3	0	1	4	nt	nt	nt
Cc1ccc(NC(=O)CNS(=O)(=O)c2ccc(F)cc2)cc1C	-3	-5	2	-4	0	nt	nt
O=C(NCCc1nc2ccccc2[nH]1)C1CCC(=O)N(CCc2cccc(F)c2)C1 (stereo not given)	-3	-2	0	-10	1	nt	nt
COc1ccc(C(=O)NC(C)Cc2c[nH]c3ccccc23)cc1 (stereo not given)	0	3	-1	7	0	nt	nt
CC1(C(=O)NS(=O)(=O)c2ccc(Cl)cc2)CCN1C(=O)c1ccco1 (stereo not given)	-1	2	0	-2	0	nt	nt
Cc1ccc(C(C(=O)NC2CCCCC2)N(Cc2cccnc2)C(=O)C2COc3ccccc3O2)o1 (stereo not given)	4	0	6	0	1	nt	nt
O=C(Nc1ccc(NC(=O)c2cccs2)cc1)c1cccs1	-6	10	0	-21	14*	30*	22*	K7 EDANS ctr=>70
Cc1[nH]nc2c1C(c1ccsc1)C1=C(CC(C)(C)CC1=O)N2 (stereo not given)	-215	-382	-325	i	14*	13*	17*
Cn1c(C(=O)N2CCc3ccccc3C2)cc2c(=O)n3ccccc3nc21	i	i	i	i	16*	-33	-26
CN(C)c1ccc(C(c2ccc(N(C)C)cc2)C(O)c2ccccc2)cc1 (stereo not given)	0	2	-4	-1	1	nt	nt
SMILES	ADAM17 inh	PLCb3 inh	PLCg1 inh	ADAM10 inh	KLK7 zymogen act	proKLK7 act conf	EDANS interfere	others
CCCn1c(=O)c2[nH]c(-c3ccc(S(=O)(=O)O)cc3)nc2n(CCC)c1=O	i	-262	-207	i	-60	nt	nt
O=C1N/C(=C/c2ccc(N3CCOCC3)o2)C(=O)N1c1ccccc1	-7	-11	-8	-27	20*	10	10*
Cn1c(SCC(=O)Nc2ccc(NC(=O)c3cccs3)cc2)nnc1-c1ccncc1	-3	5	4	6	51*	1	0
COc1ccc2nc(-c3ccc(CN4CCC5(CC4)CNc4ccccc45)cc3)c(-c3ccccc3)nc2c1	-14	-67	-53	-56	0	nt	nt
O=C(C[C@H]1C/C=C\C[C@H](NC(=O)OCC2c3ccccc3-c3ccccc32)C(=O)OC[C@H](Cc2ccccc2)NC1=O)N[C@H](CO)Cc1ccccc1	0	3	-2	11	0	nt	nt
COc1cc(NC(=O)c2cccs2)c(OC)cc1NC(=O)Nc1ccc(F)cc1	-6	-8	-4	12	99*	71*	117*
CC(C)NC(=O)Nc1ccc2c(c1)C(=O)N([C@H](C)CO)C[C@H](C)[C@@H](CN(C)S(=O)(=O)c1cccs1)O2	3	-301	2	1	-1	nt	nt
CCSCCc1nnc(NC(=O)Nc2cccc(C(F)(F)F)c2)s1	-1	3	0	0	0	nt	nt
CCOCCOC(=O)C1=C(C)NC2=C(C(=O)CC(c3cccs3)C2)C1c1ccsc1 (stereo not given)	-45	-205	-123	-143	90*	-4	-1
COc1ccc(-c2cc(C(=O)OCC(=O)NC(C)C)c3ccccc3n2)cc1	-44	-407	-267	-112	21*	33*	40*
Cc1cccn2c(=O)c3cc(C(=O)N4CCCC(C)C4)sc3nc12 (stereo not given)	-128	-142	-106	-400	1	nt	nt
OCCCCc1nccc2c1[nH]c1ccccc12	-363	i	-486	i	36*	29*	37*
